Measurements from PubChem BioAssay (NCI).
This is part of a sample that, as a whole, favours compounds with a hit. Of some 79,000 tested, about 15% had one in any assay. A number with no mark means an inactive call. The source made the active and inactive calls. Cut-off read from the data, not from the text of the source: active = growth inhibition above about 70%; inactive = the rest.

Assays:
[1] = NCI Yeast Anticancer Drug Screen. Data for the wt1 strain (AID 149);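 note: 0% = growth of vehicle-treated wt1 cultures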; settings: S. cerevisiae wt1 strain (SPY 50644) growth inhibition, hits give high values
Method in brief: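 The wt1 strain was treated with compounds, and growth was compared with vehicle-treated cultures to give inhibition.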

[2] = NCI Yeast Anticancer Drug Screen. Data for the mgt1 strain (AID 153); settings: S. cerevisiae mgt1 mutant growth inhibition, hits give high values
Method in brief: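 Growth inhibition relative to vehicle controls was scored for the mgt1 yeast strain after compound exposure.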

[3] = NCI Yeast Anticancer Drug Screen. Data for the rad50 strain (AID 155);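 note: 0% = growth of vehicle-only cultures of the same strain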; settings: S. cerevisiae rad50 strain growth inhibition, hits give high values
Method in brief: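 Cells are treated with compound, grown, and their growth is then scored against vehicle-only cultures of the same repair-deficient yeast strain.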

[4] = NCI Yeast Anticancer Drug Screen. Data for the mec2-1 strain (AID 157); settings: S. cerevisiae mec2-1 strain, hits give high values
Method in brief: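 Growth inhibition is read against vehicle-treated controls after compound exposure of the mec2-1 yeast strain, which is defective in DNA damage repair or cell cycle control.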

[5] = NCI Yeast Anticancer Drug Screen. Data for the rad14 strain (AID 159);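 note: 0% = growth of vehicle-treated control cultures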; settings: S. cerevisiae rad14 strain growth inhibition, hits give high values
Method in brief: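 Readout: yeast growth inhibition, referenced to vehicle-only cultures. Strain bears a defined alteration in DNA damage repair.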

[6] = NCI Yeast Anticancer Drug Screen. Data for the sgs1 mgt1 strain (AID 161);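 note: 0% = growth of cultures given vehicle only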; settings: S. cerevisiae sgs1 mgt1 strain, hits give high values
Method in brief: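 Yeast cells carrying a defined DNA-repair defect were exposed to test compounds. Growth inhibition was measured relative to vehicle-treated controls.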

[7] = NCI Yeast Anticancer Drug Screen. Data for the CLN2oe strain (AID 163);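 note: 0% = growth of vehicle-only control cultures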; settings: S. cerevisiae CLN2oe strain, hits give high values
Method in brief: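 Compound-treated yeast; growth vs vehicle ctrl = % inhibition. Genetically altered strain (cell-cycle control).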

[8] = NCI Yeast Anticancer Drug Screen. Data for the cln2 rad14 strain (AID 165);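 note: 0% = growth equal to vehicle treated cultures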; settings: S. cerevisiae cln2 rad14 strain, hits give high values
Method in brief: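 Growth inhibition, relative to vehicle-treated controls, is the read-out. The test organism is a yeast strain with defined genetic alterations, cln2 rad14.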

[9] = NCI Yeast Anticancer Drug Screen. Data for the bub3 strain (AID 167); settings: S. cerevisiae bub3 mutant strain, hits give high values
Method in brief: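 Part of a panel of yeast mutants defective in DNA damage repair or cell cycle regulation. Each strain is grown with compound, and inhibition is calculated relative to solvent-treated cultures.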

[10] = NCI Yeast Anticancer Drug Screen. Data for the wt2 strain (AID 169);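 note: 0% = growth of vehicle-treated yeast cultures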; settings: S. cerevisiae wt2 strain growth inhibition, hits give high values
Method in brief: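 Compound exposure of yeast; growth compared with vehicle controls; inhibition reported.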

[11] = NCI Yeast Anticancer Drug Screen. Data for the mlh1 strain (AID 171);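 note: 0% = growth of vehicle-treated control cultures of the same strain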; settings: S. cerevisiae mlh1 strain growth inhibition, hits give high values
Method in brief: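 Compounds are applied to a genetically altered yeast strain, and its growth is compared with that of vehicle-treated cultures to give percent inhibition.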

[12] = NCI Yeast Anticancer Drug Screen. Data for the mlh1 rad18 strain (AID 175); settings: S. cerevisiae mlh1 rad18 strain growth inhibition, hits give high values
Method in brief: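 Cells of a genetically altered yeast strain, deficient in DNA damage repair, were treated with compound. Their growth was then compared with that of vehicle-treated cultures to give inhibition.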

[13] = NCI Yeast Anticancer Drug Screen. Data for the rad18 strain (AID 177); settings: S. cerevisiae rad18 mutant growth inhibition, hits give high values
Method in brief: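 Compounds are applied to a repair-deficient yeast strain, and growth is compared with that of vehicle-treated cultures to give percent inhibition.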

[14] = at 5.0 µM (retest, dose inferred, filed as 0.5)
[15] = at 50.0 µM (retest, dose inferred, filed as 5.0)

With `COc1ccc(/C(=N/O)c2ccccc2C2=Nc3ccccc3C(NCc3ccccc3)O2)cc1C` (stereo not drawn) the growth inhibition ([1]; at 1.2 µM) was -1%, the growth inhibition ([1]; at 3.7 µM) was -2% and the growth inhibition ([1]; at 11.0 µM) was 1%. For the same compound, the growth inhibition ([1]; at 33.0 µM) was 17%, the growth inhibition ([1]; at 100.0 µM) was 89% (active) and the growth inhibition ([2]; at 1.2 µM) was -2%. For the same compound, the growth inhibition ([2]; at 3.7 µM) was -3%, the growth inhibition ([2]; at 11.0 µM) was -1% and the growth inhibition ([2]; at 33.0 µM) was 31%. For the same compound, the growth inhibition ([2]; at 100.0 µM) was 97% (active), the growth inhibition ([3]; at 1.2 µM) was 1% and the growth inhibition ([3]; at 3.7 µM) was 3%. It also gave a growth inhibition [3, 14] of 2%, a growth inhibition ([3]; at 11.0 µM) of 11% and a growth inhibition ([3]; at 33.0 µM) of 59%. The growth inhibition [3, 15] was 95% (active), the growth inhibition ([3]; at 50.0 µM) was 94.9% (active) and the growth inhibition ([3]; at 100.0 µM) was 94% (active). For the same compound, the growth inhibition ([4]; at 1.2 µM) was -2%, the growth inhibition ([4]; at 3.7 µM) was 0% and the growth inhibition [4, 14] was -4%. It also gave a growth inhibition ([4]; at 11.0 µM) of 1%, a growth inhibition ([4]; at 33.0 µM) of 37% and a growth inhibition [4, 15] of 62%. For the same compound, the growth inhibition ([4]; at 50.0 µM) was 92.6% (active), the growth inhibition ([4]; at 100.0 µM) was 96% (active) and the growth inhibition ([5]; at 1.2 µM) was 1%. The growth inhibition ([5]; at 3.7 µM) was 2%, the growth inhibition ([5]; at 11.0 µM) was 7% and the growth inhibition ([5]; at 33.0 µM) was 21%. For the same compound, the growth inhibition ([5]; at 100.0 µM) was 96% (active), the growth inhibition [6, 14] was -3% and the growth inhibition [6, 15] was 85% (active). For the same compound, the growth inhibition ([6]; at 50.0 µM) was 95.8% (active), the growth inhibition ([7]; at 1.2 µM) was -2% and the growth inhibition ([7]; at 3.7 µM) was 2%. The growth inhibition ([7]; at 11.0 µM) was 1%, the growth inhibition ([7]; at 33.0 µM) was 4% and the growth inhibition ([7]; at 100.0 µM) was 94% (active). The growth inhibition [8, 14] was 31%, the growth inhibition [8, 15] was 51% and the growth inhibition ([8]; at 50.0 µM) was 83% (active). For the same compound, the growth inhibition ([9]; at 1.2 µM) was -1%, the growth inhibition ([9]; at 3.7 µM) was 2% and the growth inhibition [9, 14] was 15%. For the same compound, the growth inhibition ([9]; at 11.0 µM) was 4%, the growth inhibition ([9]; at 33.0 µM) was 48% and the growth inhibition [9, 15] was 93% (active). For the same compound, the growth inhibition ([9]; at 50.0 µM) was 94.8% (active), the growth inhibition ([9]; at 100.0 µM) was 95% (active) and the growth inhibition ([10]; at 1.2 µM) was -1%. The growth inhibition ([10]; at 3.7 µM) was -3%, the growth inhibition ([10]; at 11.0 µM) was 0% and the growth inhibition ([10]; at 33.0 µM) was 14%. The growth inhibition ([10]; at 100.0 µM) was 96% (active), the growth inhibition ([11]; at 1.2 µM) was -6% and the growth inhibition ([11]; at 3.7 µM) was -2%. The growth inhibition ([11]; at 11.0 µM) was 0%, the growth inhibition ([11]; at 33.0 µM) was 14% and the growth inhibition ([11]; at 100.0 µM) was 96% (active). For the same compound, the growth inhibition [12, 14] was 2%, the growth inhibition [12, 15] was 93% (active) and the growth inhibition ([12]; at 50.0 µM) was 94.2% (active). The growth inhibition ([13]; at 1.2 µM) was 0%, the growth inhibition ([13]; at 3.7 µM) was 0% and the growth inhibition ([13]; at 11.0 µM) was 11%. For the same compound, the growth inhibition ([13]; at 33.0 µM) was 67% and the growth inhibition ([13]; at 100.0 µM) was 94% (active).
